Consider seven molecules from PubChem BioAssay (Tox21).

“And” between values parts separate entries of the source, which are not always exact repeats. Equal entries are not always repeated. Results filed as inconclusive are left out. Where a structure was tested more than once in an assay, its records may differ in their call. The source made the active and inactive calls. Unless noted, calls follow the shape of the dose curve; as a rule, active = well fitted curve in the direction sought with a large enough effect in the repeat runs; inconclusive = weak or mixed curves; inactive = no such curve, though single readings can be large; an effect the other way counts as inactive or inconclusive.

The nature of test [1]: qHTS assay to identify small molecule antagonists of the estrogen related receptor (ERR) signaling pathway from Tox21 library - cell viability counter screen (AID 1224834). Also: nearly all actives have a fitted effect of over 30% in size. A digest of the protocol:
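In this quantitative HTS format, ERR cells receive compounds in DMSO and are incubated for 17.5 h at 37 C. Live-cell protease activity is then detected with CellTiter-Fluor.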
A general note: qHTS replaces the single test concentration by a dilution series.

Test [2] concerns the target Luciferin 4-monooxygenase (Photinus pyralis) (UniProt P08659). As to the kind of experiment: qHTS assay to identify small molecule inhibitors of firefly luciferase (AID 1224835). Also: nearly all actives have a fitted effect of over 25% in size. Also: potency is read from the fitted curve at half-maximal effect. A digest of the protocol: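 Biochemical qHTS: compounds run as interplate titrations against purified firefly enzyme, with D-luciferin and ATP each at its KM concentration. Light output recorded by CCD imaging.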

Test [3] can be described thus: qHTS assay to identify small molecule antagonists of the constitutive androstane receptor (CAR) signaling pathway - cell viability counter screen (AID 1224837). Also: nearly all actives have a fitted effect of over 45% in size. In a few lines: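 In quantitative HTS format, compounds at 15 concentrations were applied to HepG2 cells double-transfected with hCAR and CYP2B6-2.2kb under 50 nM CITCO stimulation; live-cell protease activity was read after 23 hr via CellTiter-Fluor.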

Test [4] concerns the target Nuclear receptor subfamily 1 group I member 3 (Homo sapiens) (UniProt Q14994). The experiment in a line: qHTS assay to identify small molecule antagonists of the constitutive androstane receptor (CAR) signaling pathway (AID 1224838). Also: nearly all actives have a fitted effect of over 40% in size. In a few lines:
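CITCO-stimulated (50 nM final) HepG2 cells stably transfected with hCAR and CYP2B6-2.2kb luciferase were exposed to compounds at 15 concentrations for 24 h at 37 C/5% CO2. A luciferase reagent was added and luminescence recorded after 30 min.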

A short description of test [5]: qHTS assay to identify small molecule antagonists of the estrogen related receptor signaling pathway with the pleiotropic PPARgamma coactivator (PGC) from Tox21 10K library - cell viability counter screen (AID 1224840; active = well fitted cell-killing curve with a large enough effect in the repeat runs, not every such curve was filed as active; also: nearly all actives have a fitted effect of over 40% in size). A digest of the protocol: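 Viability counter screen, PGC/ERR cells: 17.5 h compound exposure at 37 C, CellTiter-Fluor fluorescence endpoint.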
Test [6] can be described thus: qHTS assay to identify small molecule antagonists of the estrogen related receptor signaling pathway with the pleiotropic PPARgamma coactivator (PGC) from Tox21 10K library (AID 1224841; call rule not given here; also: actives are mostly falling curves and most rising ones were filed inactive; nearly all actives have a fitted effect of over 50% in size; also: potency is read from the fitted curve at half-maximal effect). In a few lines: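 In the PGC/ERR line, DMSO solutions of test chemicals are pin-delivered to 2,000 cells/well six hours after dispensing. Following eighteen hours' incubation, One-Glo reagent is added and luminescence recorded.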

The nature of test [7]: qHTS assay to identify small molecule agonists of the estrogen related receptor signaling pathway with the pleiotropic PPARgamma coactivator (PGC) from Tox21 10K library (AID 1224842). Also: nearly all actives have a fitted effect of over 15% in size. In a few lines: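 PGC/ERR reporter cell line, 2,000 cells per well, incubated 6 h at 37 C before 23 nL compound in DMSO was added. After 18 h at 37 C, One-Glo luminescence read following 30 min at room temperature.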

Test [8] can be described thus: qHTS assay to identify small molecule agonists of the hypoxia (HIF-1) signaling pathway - cell viability counter screen (AID 1224844; calls by dose curve; also: nearly all actives have a fitted effect of over 50% in size; also: potency is read from the fitted curve at half-maximal effect). In a few lines:
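Same wells as the HIF-1 reporter screen; ME-180 cells carrying HRE-bla, 17 hr treatment at 37C; CellTiter-Glo luminescence read after 30 min at room temperature.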

The nature of test [9]: qHTS assay to identify small molecule agonists of H2AX (AID 1224845; active = well fitted activation curve with a large enough effect in the signal ratio in the repeat runs, not every such curve was filed as active; the % refers to the signal ratio). In a few lines:
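Wild-type CHO-K1 cells, plated overnight, exposed 3hr at 37C to 15 concentrations (0.76% DMSO final). Lysed, then HTRF anti-pH2AX (S139) cryptate and anti-H2AX-d2 antibodies, 24 hr room temperature; 665/620 nm emission read.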

The nature of test [10]: qHTS assay to identify small molecule agonists of the hypoxia (HIF-1) signaling pathway (AID 1224846; active = well fitted activation curve with a large enough effect in the signal ratio in the repeat runs, not every such curve was filed as active; the % refers to the signal ratio). A digest of the protocol: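 In ME-180 cells bearing an HRE-bla construct, 17 h treatment with DMSO-dissolved compounds at 37C was followed by CCF4-AM loading to quantify reporter induction.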
Test [11] in a line: qHTS assay to identify small molecule agonists of H2AX - cell viability counter screen (AID 1224847; calls by dose curve; also: top concentration of the series differs between compounds; nearly all actives have a fitted effect of over 30% in size). A digest of the protocol:
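Cells plated first: CHO-K1, 1000 per well in 10% FBS medium, incubated overnight at 37C. Then 15-point compound titration added (final DMSO 0.76%) for 3 hr. Finally CellTiter-Glo added and luminescence read.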

Test [12] is described as follows: qHTS assay to identify small molecule agonists of the estrogen related receptor (ERR) signaling pathway from Tox21 library (AID 1224849; calls by dose curve; also: nearly all actives have a fitted effect of over 15% in size). To be noted: ERR reporter cell line, ONE-Glo luciferase, 18 h. In a few lines: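 Reporter cells (ERR, NTP source) treated with Tox21 10K compounds 18 h, 37 C. Readout: ONE-Glo luminescence, 30 min RT.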
Test [13] is described as follows: qHTS RealTime-Glo MT Cell Viability Assay in HepG2 cells - 24 hour (AID 1224867). Also: nearly all actives have a fitted effect of over 50% in size. In a few lines:
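HepG2 suspension premixed with RealTime-Glo reagents is plated at 600 cells per well and left 5 h at 37 C/5% CO2. Compounds in DMSO then go in, and bioluminescence reflecting viable cell number is recorded over 40 h.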

Test [14] in a line: qHTS RealTime-Glo MT Cell Viability Assay in HEK293 cells - 32 hour (AID 1224868). Also: nearly all actives have a fitted effect of over 50% in size. Also: potency is read from the fitted curve at half-maximal effect. A digest of the protocol: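 Reads taken at 0, 8, 16, 24, 32 and 40 h from the same wells. HEK293 cells (600/well) carried RealTime-Glo reagents from seeding, with compound added after a 5 h settle at 37 C.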
Test [15] in a line: A CellTox Green Cytotoxicity Assay to monitor cytotoxicity in HEK293 cells - 0 hour (AID 1224869). Also: nearly all actives have a fitted effect of over 50% in size. In a few lines: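 Homogeneous no-lysis format: HEK293 cell suspension mixed with CellTox Green reagent, seeded, incubated 5 h at 37 C/5% CO2, then dosed by pintool with compound in DMSO.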
Test [16] in a line: qHTS RealTime-Glo MT Cell Viability Assay in HepG2 cells - 40 hour (AID 1224870). Also: nearly all actives have a fitted effect of over 50% in size. In a few lines:
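HepG2 cells (600/well) mixed with RealTime-Glo MT reagent, settled 5 h at 37 C/5% CO2 before compound addition. Nonlytic NanoLuc luminescence from viable-cell prosubstrate reduction read repeatedly during 40 h treatment at 37 C.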

Test [17] addresses Thyrotropin receptor (Homo sapiens) (UniProt P16473). The experiment in a line: qHTS assay to identify small molecule agonists of the thyroid stimulating hormone receptor (TSHR) signaling pathway (AID 1224843; calls by dose curve; also: nearly all actives have a fitted effect of over 45% in size). A digest of the protocol: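 Agonist-mode screen: TSHR HEK293 cells received test chemicals for half an hour at room temperature, then HTRF cAMP detection reagents for one hour prior to fluorescence measurement. Each chemical ran as a 15-concentration series, triplicated.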

Test [18] in a line: qHTS assay to identify small molecule agonists of the constitutive androstane receptor (CAR) signaling pathway - cell viability counter screen (AID 1224836). Also: nearly all actives have a fitted effect of over 45% in size. In a few lines: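 HepG2-CYP2B6-hCAR, 2500 cells/well, 4 h pre-incubation; cpd 15 conc + PK11195 0.75 uM final; 23 h, 37 C/5% CO2; CellTiter-Fluor, fluorescence.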
Test [19] deals with Nuclear receptor subfamily 1 group I member 3 (Homo sapiens) (UniProt Q14994). The experiment in a line: qHTS assay to identify small molecule agonists of the constitutive androstane receptor (CAR) signaling pathway (AID 1224839).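 Also: HepG2 cells stably carrying human CAR and a CYP2B6 luciferase reporter; nearly all actives have a fitted effect of over 15% in size.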 In a few lines: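 HepG2-CYP2B6-hCAR cells, 2500/well, 4 h pre-incubation; compounds 15 conc.; PK11195 0.75 uM final; 24 h, 37 C/5% CO2; ONE-Glo luciferase read.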
Chain of Nuclear receptor subfamily 1 group I member 3 (Homo sapiens) (Q14994 whole entry, looked up): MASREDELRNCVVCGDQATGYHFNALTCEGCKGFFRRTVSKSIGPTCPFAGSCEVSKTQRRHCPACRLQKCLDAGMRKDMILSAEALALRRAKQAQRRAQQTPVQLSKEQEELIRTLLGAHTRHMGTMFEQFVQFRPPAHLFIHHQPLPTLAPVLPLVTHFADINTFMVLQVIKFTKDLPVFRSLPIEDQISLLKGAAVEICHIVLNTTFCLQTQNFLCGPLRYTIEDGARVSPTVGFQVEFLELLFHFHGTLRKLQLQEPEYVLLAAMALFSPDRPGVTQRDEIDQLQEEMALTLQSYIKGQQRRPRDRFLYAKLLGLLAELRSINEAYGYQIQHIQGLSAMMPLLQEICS

A short description of test [20]: qHTS assay to identify small molecule antagonists of the estrogen related receptor (ERR) signaling pathway from Tox21 library (AID 1224848). Also: nearly all actives have a fitted effect of over 50% in size. Also: potency is read from the fitted curve at half-maximal effect. A digest of the protocol: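 Quantitative high-throughput format: ERR reporter cells (2,000/well) pre-incubated 6 h, treated 18 h at 37 C with compounds in DMSO alongside positive and negative controls, then read by ONE-Glo luminescence.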
% is scaled to controls: 0 for no effect and ±100 for the full control effect.

Chain of Luciferin 4-monooxygenase (Photinus pyralis) (P08659 whole entry, looked up): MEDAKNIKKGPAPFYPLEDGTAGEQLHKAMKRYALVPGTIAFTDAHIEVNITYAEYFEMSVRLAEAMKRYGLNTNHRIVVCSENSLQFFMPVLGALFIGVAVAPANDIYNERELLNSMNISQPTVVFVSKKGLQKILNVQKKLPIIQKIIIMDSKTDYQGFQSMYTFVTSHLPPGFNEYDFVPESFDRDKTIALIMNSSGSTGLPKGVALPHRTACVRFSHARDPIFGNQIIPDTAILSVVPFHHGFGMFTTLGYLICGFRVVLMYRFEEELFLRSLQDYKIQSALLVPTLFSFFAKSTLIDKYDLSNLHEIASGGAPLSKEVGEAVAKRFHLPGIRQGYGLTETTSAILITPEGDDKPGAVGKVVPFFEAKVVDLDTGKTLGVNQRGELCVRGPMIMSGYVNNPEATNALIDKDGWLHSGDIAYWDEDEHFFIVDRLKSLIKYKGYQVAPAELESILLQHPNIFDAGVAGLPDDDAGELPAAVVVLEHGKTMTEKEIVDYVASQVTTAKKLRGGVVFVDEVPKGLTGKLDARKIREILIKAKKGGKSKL
Chain of Thyrotropin receptor (Homo sapiens) (P16473 whole entry, looked up): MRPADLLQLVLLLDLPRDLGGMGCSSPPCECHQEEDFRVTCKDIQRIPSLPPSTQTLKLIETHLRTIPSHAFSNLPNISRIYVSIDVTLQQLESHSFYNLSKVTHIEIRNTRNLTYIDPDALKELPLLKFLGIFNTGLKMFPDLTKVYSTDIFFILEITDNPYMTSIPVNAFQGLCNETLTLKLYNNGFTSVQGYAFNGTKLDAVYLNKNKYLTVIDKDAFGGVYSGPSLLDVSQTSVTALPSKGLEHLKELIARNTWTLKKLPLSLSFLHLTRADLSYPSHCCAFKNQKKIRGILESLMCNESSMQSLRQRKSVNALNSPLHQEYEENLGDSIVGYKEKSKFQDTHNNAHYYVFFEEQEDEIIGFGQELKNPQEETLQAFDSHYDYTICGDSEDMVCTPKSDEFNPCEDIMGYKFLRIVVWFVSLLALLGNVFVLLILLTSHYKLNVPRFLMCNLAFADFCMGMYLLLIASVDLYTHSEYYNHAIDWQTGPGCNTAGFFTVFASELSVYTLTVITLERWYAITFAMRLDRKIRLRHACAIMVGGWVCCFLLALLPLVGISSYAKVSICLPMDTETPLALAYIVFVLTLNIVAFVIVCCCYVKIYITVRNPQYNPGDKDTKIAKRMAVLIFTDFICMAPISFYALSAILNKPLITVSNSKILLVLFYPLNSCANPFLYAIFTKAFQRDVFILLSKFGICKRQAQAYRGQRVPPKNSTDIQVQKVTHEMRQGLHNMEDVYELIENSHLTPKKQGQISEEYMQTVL

Consider `CC(=O)[C@@]1(O)CC[C@H]2[C@@H]3C[C@H](C)C4=CC(=O)C=C[C@]4(C)[C@@]3(F)[C@@H](O)C[C@@]21C`, for which the Potency result in test [1], in test [2], in test [3], in test [4], in test [5] and in test [6] was “inactive” throughout. Besides, the Potency result in test [7], in test [8], in test [9], in test [11], in [13] and in test [15] was “inactive” each time. The Potency result in [16] is “inactive”. The outcome in test [10] was inactive. Besides, the activity change, positive = activation in [12] (at 42.5 µM (top of the series)) was -14.9% (inactive); in test [12] (at 92.4 µM (top of the series)) it was -31% (inactive). Moreover, in test [14], the Potency was 19.5 µM (active) and inactive.

For the molecule `Nc1cc(Cl)c(N)c(Cl)c1`, the Potency entry in [1], in [2], in [3], in [4], in test [5] and in test [17] was “inactive” each time. In addition, the Potency entry in test [8], in test [11], in test [13], in [14], in test [15] and in [16] was “inactive” in each case. Moreover, the outcome in test [10] was inactive.

Regarding `C=CC(=O)OCCCC`, the Potency result in test [1], in [2], in test [18], in test [4], in [19] and in test [5] was “inactive” each time. Moreover, the Potency result in [6], in test [7], in [17], in [8], in [9] and in [11] was “inactive” each time. Further, the Potency result in [20], in [13], in [14], in test [15] and in test [16] was “inactive” each time. For the same molecule, the molecule was called inactive in [10]. Further, the activity change, positive = activation in test [12] (at 92.4 µM (top of the series)) is 7.41% (inactive) and 1.06% (inactive).

As to `CC/C=C\C/C=C\C/C=C\CCCCCCCC(=O)O`, the Potency result in test [1], in [2], in test [18], in test [4], in [5] and in test [17] was “inactive” each time. Further, the Potency entry in [8], in test [9], in test [11], in test [13], in [14] and in [15] was “inactive” in each case. In test [16], the Potency result is “inactive”. Also, the result in test [10] was inactive.

Turning to `C1CN(SSN2CCOCC2)CCO1`, the Potency result in test [2], in test [18], in test [7], in test [17], in test [11] and in test [13] was “inactive” throughout. In addition, the Potency entry in [14], in test [15] and in [16] was “inactive” each time. In addition, the Potency in [6] was 53.9 µM (active); in test [8], 54.4 µM (active); in [20] it was 60.5 µM (active) and 61.1 µM (active). In addition, in [10], the outcome was inactive. Besides, the activity change, positive = activation in test [12] (at 92.4 µM (top of the series)) is -55.6% (inactive) and -54.1% (inactive).

On to `Oc1ccc(C(c2ccc(O)cc2)C(Cl)(Cl)Cl)cc1`, for which the Potency entry in [2], in test [18], in test [3], in [8], in test [9] and in test [13] was “inactive” each time. Besides, the Potency result in test [15] and in test [16] was “inactive” in each case. The result in test [10] was inactive.

`C[C@]12CC[C@@H]3c4ccc(O)cc4CC[C@H]3[C@@H]1CC[C@H]2O`: the Potency entry is “inactive and 39.9 µM (active)” in test [2]; 15.6 µM (active) and 27.3 µM (active) in test [20]; 5.59 µM (active) and 13.8 µM (active) in [14]. Moreover, the Potency result in [3], in test [4], in test [5], in test [6], in test [7] and in [8] was “inactive” throughout. Besides, the Potency result in test [9], in [11], in [13], in [15] and in test [16] was “inactive” each time. The activity change, positive = activation in [12] (at 92.4 µM (top of the series)) was -38.5% (inactive) and -39.7% (inactive).
